An excerpt weighted towards active compounds, which were near 12% of everything screened.
WT yeast gro inh: growth inhibition of WT yeast, mitochondrial fusion screen | inhibition, % at 10 µM | mitochondrial fusion phenotypic screen, WT strain | hit rate 2.1% among 190,000; in the data active = inhibition above about 58%; tested in S. cerevisiae
Lmaj promast: reduces viability of Leishmania major promastigotes. resazurin fluorescence viability. inhibition, % at 10 µM. hit rate 9% among 200,000. AID 1063; in the data active = inhibition above about 50%;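 note: promastigotes grown with compound for 44 hours at 28 °C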
ROMK primary: human ROMK K+ channel modulation, primary screen. Tet-inducible ROMK, thallium flux fluorescence; actives lie on both sides. P48048. hit rate 2% among 130,000. AID 1918. B-score at 10 µM;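 active = signal ratio slope over the read window, or its plate-corrected B-score, at least 3 SD from the plate mean, either direction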;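 note: B-score of the F/F0 ratio slope over 7 to 12 s after thallium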
Cl transport mod: modulators of human KCC2 chloride dependent transport; hit rate 2.2% among 190,000; B-score of Tl+ flux slope (higher = more flux/activation; lower = inhibition) at 10 µM; Q9H2X9; KCC2 cells, thallium flux FluoZin-2 fluorescence;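 active = thallium flux slope and its plate-corrected score both differing from the plate sample mean at a set confidence after two filtering rounds, in either direction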;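 note: slope of fluorescence scaled to starting intensity during 10 to 20 s after thallium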
Target sequence (Q9H2X9 whole entry, looked up): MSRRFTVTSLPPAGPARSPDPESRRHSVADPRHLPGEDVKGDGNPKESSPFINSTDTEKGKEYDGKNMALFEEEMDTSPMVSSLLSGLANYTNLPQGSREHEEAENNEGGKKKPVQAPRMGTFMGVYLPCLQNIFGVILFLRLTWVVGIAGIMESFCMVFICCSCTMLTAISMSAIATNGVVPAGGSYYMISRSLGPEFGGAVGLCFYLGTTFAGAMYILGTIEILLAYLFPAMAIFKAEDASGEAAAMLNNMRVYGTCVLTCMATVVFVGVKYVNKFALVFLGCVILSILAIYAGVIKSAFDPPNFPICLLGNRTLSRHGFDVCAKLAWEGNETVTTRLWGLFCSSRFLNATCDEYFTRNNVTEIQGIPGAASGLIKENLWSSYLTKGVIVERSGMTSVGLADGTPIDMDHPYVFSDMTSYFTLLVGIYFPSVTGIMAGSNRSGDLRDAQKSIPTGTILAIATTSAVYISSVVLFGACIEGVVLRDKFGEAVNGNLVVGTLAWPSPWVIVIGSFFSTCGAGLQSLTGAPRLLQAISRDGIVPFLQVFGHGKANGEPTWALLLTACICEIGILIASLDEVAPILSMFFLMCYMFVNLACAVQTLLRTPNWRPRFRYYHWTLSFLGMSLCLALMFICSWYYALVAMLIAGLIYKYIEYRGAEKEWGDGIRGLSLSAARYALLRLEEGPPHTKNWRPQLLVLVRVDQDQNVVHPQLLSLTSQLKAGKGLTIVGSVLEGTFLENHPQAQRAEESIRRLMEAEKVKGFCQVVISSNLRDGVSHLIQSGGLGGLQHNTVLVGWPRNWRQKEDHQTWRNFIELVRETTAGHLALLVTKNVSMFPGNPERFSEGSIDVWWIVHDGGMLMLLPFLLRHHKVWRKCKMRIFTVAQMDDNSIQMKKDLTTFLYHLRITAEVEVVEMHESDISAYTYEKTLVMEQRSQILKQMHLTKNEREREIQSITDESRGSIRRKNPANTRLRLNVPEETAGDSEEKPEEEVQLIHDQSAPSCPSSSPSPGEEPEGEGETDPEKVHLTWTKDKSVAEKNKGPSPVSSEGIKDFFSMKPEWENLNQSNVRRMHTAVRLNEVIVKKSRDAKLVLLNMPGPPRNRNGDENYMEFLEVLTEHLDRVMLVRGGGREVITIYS
Insulin prom inh: TRM-6 insulin promoter activity inhibition; inhibition, % at 2 µM; TRM-6 cells (human fetal islet line), insulin promoter-eGFP reporter, imaging; reporter expression induced with tamoxifen; hit rate 0.9% among 130,000;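 active = inhibition above the mean plus 3 SD, with well images judged a real hit on visual review, cut at about 60% in these data, passing the limit was not always enough; inconclusive = inhibition over the cutoff but images rejected on review; inactive = inhibition not above the cutoff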
Insulin prom up: MIN6 insulin promoter up-regulation | MIN6 insulin promoter-GFP reporter, high-content imaging; stronger effect = higher value | hit rate 0.3% among 190,000 | AID 1625 | z-score at 5 µM;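 active = z-score above 3 at 5 µM with at least 500 cells counted in the well; inconclusive = wells under 500 cells, flagged as cytotoxic or low count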
Hits are given with their value; 0 = inactive; ? = inconclusive; - = not tested or not shown.

SMILES | WT yeast gro inh | Lmaj promast | ROMK primary | Cl transport mod | Insulin prom inh | Insulin prom up
C1=CCC(CN2CCN(C3CCCCCC3)CC2)CC1 (stereo not drawn) | 0 | 90 | - | 0 | 0 | 0
Cc1ccc(S(=O)(=O)N(CC(=O)N2CCCCCC2)c2ccccc2)cc1 | 0 | 75 | 0 | - | 0 | 0
COc1ccc(NC(=O)CN2CCC3(O)CCCCC3C2c2cc(OC)ccc2OC)cc1 (stereo not drawn) | 0 | 0 | - | 0 | 0 | 0
NC(=O)N=Nc1c2[nH]c3ccccc3nc-2c2ccccc12 | - | - | - | 0 | - | 0
Cc1nn(Cc2ccc(Cl)cc2Cl)c(C)c1NC(=O)C1C2CCC(O2)C1C(=O)O (stereo not drawn) | 0 | 0 | 0 | 0 | 0 | -
COc1ccc(S(=O)(=O)N2CCC(C(=O)NCCC3=CCCCC3)CC2)cc1C | 0 | 0 | - | 0 | 0 | -
COc1ccc(C)cc1S(=O)(=O)Nc1ccccc1C | 0 | 0 | - | 0 | 0 | 0
CCCCCCNC(=O)N[C@@H](C(=O)NCCC[C@H]1CN2C(=NC[C@@H]2Cc2ccccc2)N1CCc1cccc(OC)c1)C(C)C | - | - | - | 0 | - | 0
CC(=O)c1c(OC(=O)c2ccc(C)cc2)c2ccccc2n1C | 0 | 0 | - | - | 100.0 | 0
Cc1ccc(-c2cn3c(n2)SCC3)cc1 | 0 | 0 | 0 | 0 | 0 | 0
Cc1cc(C)cc(OCC(=O)O/N=C(\N)c2ccccc2Cl)c1 | - | - | 0 | 0 | - | 0
O=C(NCCN1CCOCC1)c1ccc2c(c1)N(Cc1c(F)cccc1Cl)C(=O)c1ccccc1S2 | 0 | 100.0 | 0 | 0 | 0 | 0
CC(C)[C@H](NS(=O)(=O)c1ccccc1)C(=O)OCC(=O)Nc1ccccc1Sc1ccccc1 | 0 | 0 | - | 0 | 0 | -
CNC(=S)NCCN1CCOCC1 | 0 | 51 | - | 0 | 0 | 0
COc1cccc(Cn2cc(N)cn2)c1 | 0 | 98 | 0 | 0 | 0 | 0
CC(C)CCSc1nc(N)c(C#N)cc1C#N | 0 | 75.8 | - | 0 | 0 | 0
CCn1c(=O)cc(SCC(=O)NCc2ccc(C)o2)c2ccccc21 | 0 | 0 | 0 | - | - | 0
N#Cc1ccccc1NC(=O)C1CC(=O)N(c2ccc3c4c(cccc24)CC3)C1 (stereo not drawn) | 0 | 57 | - | 0 | 0 | 0
Cc1ccccc1-c1nc(CN2CCC(C(=O)O)CC2)c(C)o1 | 0 | 0 | - | 0 | - | 0
CCn1c(=O)c(C(=O)Nc2ncccc2C)c(O)c2ccccc21 | 59.3 | 0 | 0 | - | - | 0
Cc1cccc(NC(=O)c2oc3ccc(S(=O)(=O)N4CCOCC4)cc3c2C)c1C | 0 | 0 | - | 0 | 0 | 0
Cc1ccc(NC(=O)CSCc2ccc(F)cc2)cc1 | 0 | 0 | 0 | 0 | - | 0
CCCCOc1ccc(C(=O)OC2CC(C)N(C)CC2C)cc1 (stereo not drawn) | 0 | 97.5 | 0 | - | 0 | -
CCOC(=O)CC(NC(=O)Cc1ccccc1)c1ccccc1Cl (stereo not drawn) | 0 | 0 | 0 | 0 | 0 | -
c1ccc(-n2nnnc2NCCCN2CCOCC2)cc1 | 0 | 0 | 0 | 0 | 0 | 0
SMILES | WT yeast gro inh | Lmaj promast | ROMK primary | Cl transport mod | Insulin prom inh | Insulin prom up
Cc1cc(/C=N/n2cnnc2)c(C)n1-c1ccc(OCc2ccc(Cl)cc2)cc1 | 66 | 98 | 0 | 0 | 0 | ?
COc1ccc(OC)c(NC(=O)c2cccc(Cn3cc(Br)c([N+](=O)[O-])n3)c2)c1 | 0 | 100 | 0 | 0 | 0 | 0
CCc1ccc(CN(C)C(=O)CCc2nc3ccccc3n(-c3ccc(OC)cc3)c2=O)cc1 | 58 | 0 | 0 | 0 | - | 0
O=C(Nc1ccccc1N1CCCC1)c1cc(Cl)ccc1Cl | 0 | 0 | 0 | 0 | 0 | 0
Cc1nc2ccc(C(=O)Nc3cccc([N+](=O)[O-])c3)cc2s1 | 0 | 0 | 0 | 0 | - | 0
Cc1ccc(OCC(=O)N/N=C\c2ccc(C)o2)c([N+](=O)[O-])c1 | 0 | 0 | 0 | 0 | 0 | -
Cn1c(=O)c2c(nc(CN3CCc4ccccc4C3)n2Cc2ccc(Cl)cc2)n(C)c1=O | 0 | 0 | 0 | 0 | 0 | 0
O=C(c1ccccc1-c1nc(-c2ccccc2)no1)N1CCCC1 | 0 | 0 | - | - | - | -
Nn1c(Cc2ccccc2F)nnc1SCn1nnc2ccccc2c1=O | 0 | 0 | - | 0 | - | 0
COc1ccc(OCC(O)CNCc2ccco2)cc1 (stereo not drawn) | 72 | 0 | 0 | 0 | 0 | 0
CSc1ccccc1C(=O)Nc1cc([N+](=O)[O-])ccc1C | 0 | 0 | 0 | 0 | - | 0
O=[N+]([O-])c1cccc(-c2nc3ccc([N+](=O)[O-])cc3[nH]2)c1 | 0 | 0 | 0 | 0 | 92 | 0
Cc1ccc(S(=O)(=O)CCC(=O)OCc2ccc(Cl)cc2)cc1 | 0 | 55 | 0 | 0 | 0 | 0
CCCOc1cccc(C(=O)NC(=S)Nc2cccc(NC(=O)c3ccccc3Cl)c2)c1 | 0 | 97 | 0 | 0 | 0 | 0
CCOC(=O)c1cnc2ccc(C(=O)OC)cc2c1NCCN1CCOCC1 | 0 | 0 | 0 | - | - | 0
Cc1nn(C(C)C)c(C)c1CN1CCCC(CCC(=O)NCc2ccccc2F)C1 (stereo not drawn) | 0 | 0 | 0 | 0 | - | 0
S=C(Nc1cccc(Cl)c1Cl)Nn1cnnc1 | 0 | 0 | - | 0 | - | 0
O=[N+]([O-])c1nn(-c2ccc3c(c2)OCCO3)n(O)c1=NCc1ccccc1Cl | 0 | 82 | - | - | - | 0
N#Cc1c(Nc2ccc(F)cc2)sc(C(=O)c2ccc(F)cc2)c1N | 0 | 0 | - | 0 | - | 0
COc1ccc(-n2c(=O)c(CCC(=O)N(C)Cc3ccccc3C)nc3ccccc32)cc1 | 0 | 66 | 0 | 0 | - | 0
CCN(C(=O)CSc1nnc(Nc2ccccc2)s1)C1CCS(=O)(=O)C1 (stereo not drawn) | 0 | 58 | 0 | 0 | 0 | 0
CCOc1cc(/C=N/N=C(/N)c2nonc2N)cc(Br)c1OCc1ccc(Cl)cc1 | 0 | 0 | 0 | 0 | 0 | 0
Cn1cc(/C=C2\SC(=S)N(NC(=O)c3ccccc3Cl)C2=O)c2ccccc21 | 0 | 0 | 0 | -5.3 | 0 | -
COc1ccc(-c2nc(=S)c3c([nH]2)Oc2ccc(C)cc2C3)cc1O | 0 | 97 | 0 | 0 | 0 | 0
O=[N+]([O-])c1cc([N+](=O)[O-])c(N2CCCCCC2)cc1NCCO | 80 | 0 | - | - | 0 | 0
SMILES | WT yeast gro inh | Lmaj promast | ROMK primary | Cl transport mod | Insulin prom inh | Insulin prom up
O=C(COc1ccccc1)N/N=C/c1ccc([N+](=O)[O-])o1 | 0 | 100 | - | 0 | - | 0
COc1ccc(/C=C/C(=O)NC(=S)NNC(=O)c2cccnc2)cc1 | 0 | 92.7 | 0 | 0 | 0 | 0
CCOc1ccc(-n2c3nc4ccccc4nc3c3c(=O)n(Cc4ccco4)cnc32)cc1 | - | 0 | 0 | 2.8 | 0 | -
NC(=O)CSc1nccn1Cc1ccccc1 | 0 | 0 | 0 | 0 | 0 | 0
CS(=O)(=O)N(CC(=O)N1CCCC1)c1ccc(OCc2ccccc2)cc1 | 0 | 0 | 0 | 0 | 75 | 0
O=[N+]([O-])c1cccc(/C=N/Nc2cc(Cl)nc(-c3ccccc3)n2)c1 | 0 | 0 | - | - | 0 | 0
CC(C)CN1CCC(C(=O)N2CCN(c3ccccc3F)CC2)CC1 | 0 | 82 | 0 | 0 | 0 | 0

Compound activity from PubChem BioAssay.
